High-throughput results: PubChem BioAssay, several laboratories
A selection: hits, their analogues and other compounds. The true share with any hit is near 4%.
GDH-TPI counter-1 – counter-screen for M. tuberculosis FBA inhibitors: GDH-TPI coupled enzymes. GDH-TPI coupled enzyme counterscreen, NADH absorbance. inhibition, % at 4.8 µM. 1.2% of 360,000 active. AID 588335; in the data active means inhibition above about 30%;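 further: 0% = DMSO wells and 100% = wells lacking the enzyme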
Mtb bLac sens – beta-lactam sensitization of Mtb H37Rv; M. tuberculosis H37Rv growth with meropenem, percent inhibition; inhibition, % at 25 µM; 0.27% of 330,000 active; call rule not given here;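 further: growth measured after seven days incubation then overnight dye step; 0% = bacteria only wells and 100% = bacteria with antibiotic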
RecA intein inh – Mtb RecA intein splicing inhibition. inhibition, % (test concentration not listed). cell-free RecA intein splicing, fluorescence. P9WHJ3. 0.75% of 290,000 active; in the data active means inhibition above about 30%;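 further: 0% = vehicle wells and 100% = reference inhibitor control wells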
Mtb FBA inh – inhibitors of M. tuberculosis fructose-bisphosphate aldolase. P9WQA3. purified M. tuberculosis FBA, fluorescence read-out. inhibition, % at 1 µM. 2.3% of 360,000 active. AID 588726;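 further: 0% = vehicle and 100% = reference inhibitor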
UGM FP inh – inhibitors of M. tuberculosis UDP-galactopyranose mutase | P9WIQ1 | purified UGM, fluorescence polarization probe displacement | inhibition, % at 10 µM | 0.06% of 320,000 active | AID 504406; in the data active means inhibition above about 10%, passing the limit was not always enough
Rv3671c protease – inhibitors of M. tuberculosis serine protease Rv3671c. inhibition, % at 5.96 µM. 0.048% of 320,000 active; in the data active means inhibition above about 38%;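 further: extracellular domain of Rv3671c used as enzyme; 0% = enzyme with DMSO and 100% = no enzyme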
Target sequence (P9WHR9 whole entry, looked up, the tested form may be a part): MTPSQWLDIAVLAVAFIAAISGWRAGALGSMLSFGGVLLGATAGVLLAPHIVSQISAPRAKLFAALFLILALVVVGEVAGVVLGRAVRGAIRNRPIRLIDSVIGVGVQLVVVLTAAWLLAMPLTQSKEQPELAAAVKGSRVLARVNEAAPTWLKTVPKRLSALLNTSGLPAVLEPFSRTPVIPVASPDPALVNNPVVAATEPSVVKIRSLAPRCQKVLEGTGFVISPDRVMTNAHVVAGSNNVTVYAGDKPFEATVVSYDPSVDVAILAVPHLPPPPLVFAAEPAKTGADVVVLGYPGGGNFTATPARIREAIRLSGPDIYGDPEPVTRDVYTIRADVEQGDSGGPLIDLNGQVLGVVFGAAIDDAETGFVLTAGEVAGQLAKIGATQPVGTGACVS
Mtb FBA confirm – Mtb FBA inhibition, confirmed; purified M. tuberculosis FBA, fluorescence read-out; inhibition, % at 1 µM; AID 651616; shares compounds with Mtb FBA inh; 78% of 5,600 active;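 further: 0% = vehicle wells and 100% = reference inhibitor wells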
GDH-TPI counter-2 – GDH-TPI inhibition counter-screen for FBA inhibitors. shares compounds with Mtb FBA inh. GDH-TPI coupled enzyme counterscreen, fluorescence. inhibition, % at 1 µM. 81% of 5,600 active. AID 652141; in the data active means inhibition above about 10%
Active calls of the source: *; / = no result given; + = active, no number. Unless noted, no stated cut-off is given here; in the data, active means inhibition above about 27%; inactive means the rest.

SMILES	GDH-TPI counter-1	Mtb bLac sens	RecA intein inh	Mtb FBA inh	UGM FP inh	Rv3671c protease	Mtb FBA confirm	GDH-TPI counter-2
CC(=O)Nc1cc(-c2ccc(F)cc2)cn2c(-c3ccc(S(C)(=O)=O)cc3)cnc12	15	/	/	57*	/	/	89*	69*
COc1ccc(CNC(=O)c2nn(-c3ccccc3)cc2OC)cc1	-1	4	1	1	-2	1	/	/
Cc1ccc(Oc2ncc(CN3CCOCC3)s2)cc1	-5	2	-6	38*	1	3	50*	44*
COCC(C)NC(=O)COCc1cc(-c2ccc3c(c2)OCO3)on1 (stereo not given)	-4	-3	-2	1	-1	-7	/	/
Cc1cc(C)c2c(N)c(C(=O)c3ccccc3)oc2n1	8	-4	-1	5	/	3	/	/
O=C(NCc1ccncc1)C1Cc2c(-c3ccc4c(c3)OCO4)ccnc2O1 (stereo not given)	-4	/	/	45*	/	/	59*	44*
COC(=O)c1nccnc1C(=O)Nc1ccccc1N1CCOCC1	4	3	-1	11	0	-12	/	/
Cc1ccc(CNc2ncnc3ccc(-c4ccc(CO)o4)cc23)o1	26	/	/	81*	/	/	8	-1
N#Cc1c(F)cccc1N1CCC(C#N)CC1	6	15	-1	31*	-3	3	154*	115*
CN1C(=O)C(=Cc2ccccc2OCc2ccc(Cl)cc2)C(=O)N(C)C1=O	0	8	1	-2	1	-5	/	/
NC(=O)c1ccccc1NC(=O)/C=C/C(=O)O	-1	-6	1	50*	2	-7	57*	49*
CN(C)C(=O)c1cccc(-c2cccc3nccn23)c1	7	/	/	41*	/	/	88*	58*
COc1ccc(CNC(=O)[C@@H](NC(=O)C2CCN(C(=O)[C@@H](N)CCSC)CC2)C(C)C)cc1	16	-8	/	11	-2	9	/	/
O=C(COC(=O)/C=C/c1cccc(F)c1)Nc1cccc(S(=O)(=O)NC2=NCCCCC2)c1	3	-1	/	1	0	-4	/	/
CN(C)CCNc1ncnc2c1sc1nc(N3CCOCC3)c3c(c12)CC(C)(C)SC3	28	9	-1	5	-3	-10	/	/
Cc1cccc(C=Nc2ccc3c(c2)oc2ccccc23)c1O	9	97	2	36*	-1	8	151*	117*
COC(=O)C1=CN(CC2CCCO2)C=C(C(=O)OC)C1c1ccsc1 (stereo not given)	0	7	-165	83*	-2	-5	4	-8
Cc1ccc(SCC(=O)OC(C)C(=O)NCc2ccccc2)cc1 (stereo not given)	0	0	2	0	/	4	/	/
CCN1CCCC1CNC(=O)c1cc2cc(F)ccc2[nH]1 (stereo not given)	-1	-2	-1	30*	2	7	+	+
Cc1ccc(CN(C)C(=O)c2ccccc2NC(=O)c2ccccc2)o1	8	-3	/	3	/	11	/	/
COC(=O)C1CCN(C(=O)CSc2nnc(-c3ccccc3)o2)CC1	1	3	-1	-2	0	6	/	/
CCc1cc2c(CN(C)Cc3ccccc3F)cc(=O)oc2cc1O	6	-2	-103	58*	0	-18	+	+
CNc1cncc(-c2ccc(F)cc2F)n1	14	/	/	112*	/	/	104*	68*
O=C(CNC(=O)c1ccc(F)cc1)NCc1ccc(S(=O)(=O)N2CCOCC2)cc1	-2	/	/	-1	/	/	/	/
Cc1sc2nc(-c3ccncc3)[nH]c(=O)c2c1-c1ccccc1	/	12	2	/	1	-2	/	/
COc1ccccc1N=Cc1c(O)n(C)c(=O)n(C)c1=O	20	1	-4	2	2	5	/	/
CCOC(=O)c1sc2cccc(F)c2c1N	18	-11	0	103*	8	-9	+	198*
